This is a sample that favours compounds with a hit; in the whole collection about 6.6% have one here.
KB-V1 cytotox: kills drug-selected multidrug resistant KB-V1 cells. Potency, µM (top dose mostly 46.1 µM), most hits filed as cytotoxic. AID 1347076. 400,000 compounds, 3.4% hits. KB-V1 MDR cells viability, CellTiter-Glo, 72 h; note: nearly all actives have a fitted effect of over 60% in size
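KB-V1 MDR subline cells in DMEM (phenol-red free, 10% FBS) exposed to compounds in qHTS concentration series for 72 h at 37 degrees C. Viability read by CellTiter-Glo luminescence; concentration-effect curves fitted after normalization and correction.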
RGS4 inhibitor: blocks human RGS4-accelerated GTP hydrolysis; 390,000 compounds, 0.039% hits; Potency, µM (highest dose often 114 µM), most hits filed as inhibitors; P49798; Transcreener GDP fluorescence polarization, RGS4-accelerated GTP hydrolysis; note: nearly all actives have a fitted effect of over 75% in size
Target sequence (P49798 whole entry, looked up): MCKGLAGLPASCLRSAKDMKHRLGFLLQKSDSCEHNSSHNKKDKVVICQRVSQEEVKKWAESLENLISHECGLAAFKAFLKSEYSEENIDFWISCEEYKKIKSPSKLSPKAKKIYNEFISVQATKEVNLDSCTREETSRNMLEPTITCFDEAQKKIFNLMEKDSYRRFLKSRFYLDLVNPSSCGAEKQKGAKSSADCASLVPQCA
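MLSMR compounds (23 nl, pin-transferred) preincubated 10 min at room temperature with a 500nM (2x) first reagent, then RGS4 at 900nM (2x) plus Transcreener GDP mix added; fluorescence polarization (620/688 nm) read before and after 90 min at 30 °C.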
MCF10A rereplic: DNA re-replication induction in MCF 10a cells; MCF 10A DNA re-replication, Hoechst nuclear intensity, 48 h; Potency, µM (highest dose often 46.1 µM), hits mostly activators; 350,000 compounds, 2.9% hits; note: nearly all actives have a fitted effect of over 50% in size
SW480 rereplic: DNA re-replication induction in SW480 cells; AID 624297; 340,000 compounds, 1.8% hits; Potency, µM (doses to about 46.1 µM), actives largely listed as activators; SW480 DNA re-replication, Hoechst DNA content imaging, 48 h; note: nearly all actives have a fitted effect of over 55% in size
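Hoechst fluorescence of nuclei (405 nm excitation, 500-530 nm emission) measured by plate-scanning imager after 48 hr compound exposure at 37 C; re-replication scored as increased number of nuclei with elevated intensity.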
KB-3-1 tox: kills parental KB-3-1 adenocarcinoma cells; KB-3-1 viability, CellTiter-Glo ATP luminescence, 72 h; 400,000 compounds, 1.4% hits; Potency, µM (highest dose often 46.1 µM), most hits filed as cytotoxic; note: nearly all actives have a fitted effect of over 60% in size
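Luminescent ATP read-out (CellTiter-Glo) measures survival of drug-naive KB-3-1 cells after 72 h compound exposure at 37 °C. Titration series was screened from lowest to highest concentration, with DMSO vehicle plates as background controls.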
TSG101-PTAP inh: blocks PTAP/TSG101 interaction to inhibit HIV-1 budding; Fluorescence polarization, FITC-PTAP peptide / Tsg101 binding; 340,000 tested, under 10 active; AID 493005; Q99816; Potency, µM (highest dose often 115 µM), most hits filed as inhibitors; active = well fitted inhibition curve with a large enough effect in the main read-out, with a control signal flat, not every such curve was filed as active; inconclusive = small, poorly fitted or top-dose-only effect, or effect the other way, or a change in a side signal; inactive = no such curve, though single readings can be large or run the other way
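FP read-out: FITC-PTAP peptide, 50 nM final, binding Tsg101 binding domain, 10 uM final; 20 min, r.t.; 10 mM HEPES pH 7.5, 0.15 M NaCl, 0.01% Tween 20, 3 mM EDTA, 0.1 mM TCEP.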
A number is an active result; - = inactive; ? = inconclusive; . = not tested or not shown; [ ] = another dose, or the depositor's remark. Unless noted, calls come from the whole dose curve; as a rule, active = well fitted curve in the direction sought with a large enough effect; inconclusive = small, poorly fitted or top-dose-only effect, or another doubt; inactive = no such curve, though single readings can be large; an effect the other way counts as inactive or inconclusive.

SMILES	KB-V1 cytotox	RGS4 inhibitor	MCF10A rereplic	SW480 rereplic	KB-3-1 tox	TSG101-PTAP inh
CCOc1cc(CN2CCN(C(=O)c3cccc4ccccc34)CC2)ccc1OC	?	-	-	?	-	-
C=CCOCC(O)Cn1c(N2CCCC2)nc2c1c(=O)n(C)c(=O)n2C (stereo not given)	-	-	1.3µM	-	-	-
Cc1cc(C(=O)COc2ccc(-c3nnco3)cc2)c(C)n1Cc1ccccc1	2.9µM	-	-	-	16µM	-
Cc1ccc(OCC(=O)c2cc(C)n(CC(F)(F)F)c2C)c([N+](=O)[O-])n1	?	-	?	?	?	-
CCOC(=O)C1=C[C@@H](C(=O)OCC)[C@@H]2C3=C(C(=O)C2(C)C)[C@H](c2ccccc2)[C@@H]2C(=O)N(c4ccccc4)C(=O)[C@@H]2[C@@H]3C1	.	-	.	.	.	.
COc1ccc(NC(=S)N2CCN(Cc3ccccc3)CC2)cc1	-	-	-	-	-	-
CCc1ccc(-c2cc(C(=O)N3N=C(C(F)F)CC3(O)C(F)F)c3ccccc3n2)cc1 (stereo not given)	18µM	-	9.2µM	-	?	-
CCOC(=O)c1c(NC(=O)C(=O)N/N=C/c2ccc(OCC)cc2)sc2c1CCCCC2	16µM	-	-	-	-	-
CCOC(=O)c1sc(NNC(=O)c2ccc(F)cc2)nc1C	-	-	-	?	?	-
Cc1cc(C)nc(NC(=O)CCCC(=O)O)c1	-	-	-	-	-	-
NNC(=O)c1[nH]c2ccc(Cl)cc2c1-c1ccccc1	?	-	9.2µM	?	?	-
Cc1cc(CNC(=O)c2cccc([N+](=O)[O-])c2C)c2ccccc2n1	5.8µM	-	-	-	-	-
O=C1CC(C(=O)Nc2ccc(Cl)cc2[N+](=O)[O-])C2(CCCCC2)O1 (stereo not given)	15µM	-	-	-	-	-
Cc1ccccc1NC(=S)Nc1cccc2cnccc12	?	-	-	-	-	-
COc1ccccc1N(C1=NCCCS1)S(=O)(=O)c1ccc(C(C)(C)C)cc1	23µM	-	-	-	?	-
Cc1cc(/C=N/NC(N)=S)c(C)n1-c1ccc(Cl)c(Cl)c1	-	-	25.9µM	18.4µM	-	-
CCOc1ccccc1CNC(=O)c1ccc2nc(N3CCC(C)CC3)sc2c1	-	-	.	.	-	.
CC(C)Oc1ccc(CNC(=O)C2=Cc3ccccc3OC2)cc1	-	-	.	.	-	.
Cc1nc2ccc([N+](=O)[O-])cc2nc1C	?	-	-	-	-	-
CC(=O)N1CC(C(=O)Nc2ccc3c(c2)OCO3)Oc2ccccc21 (stereo not given)	21µM	-	-	-	-	-
Clc1ccc(-c2nnc(-c3ccco3)nc2N2CCCCC2)cc1	18µM	?	?	-	-	-
CN(C)c1ccc(C2C=C(c3ccc(Cl)cc3OC(F)F)Nc3ncnn32)cc1 (stereo not given)	11.6µM	-	4.11µM	23.1µM	-	-
COc1ccccc1Nc1nnc(SCC(=O)NC(=O)Nc2ccc3c(c2)OCCO3)s1	-	-	21µM	-	-	-
Clc1ccc(-c2cnc(Oc3ccccc3)nc2)cc1	-	-	-	-	-	-
Cc1ncc(CO)c2c1Oc1nc(-c3ccc(F)cc3)nc(SCC(=O)N3CCCCC3)c1C2	-	-	.	.	-	.
SMILES	KB-V1 cytotox	RGS4 inhibitor	MCF10A rereplic	SW480 rereplic	KB-3-1 tox	TSG101-PTAP inh
Cc1ccc(S(=O)(=O)Nc2ccc(-c3cn4ccc(C)cc4n3)cc2)cc1	-	-	21µM	0.73µM	-	-
O=C(Nc1ccncc1)C1C(=O)c2ccccc2N(Cc2ccccc2)C1=O (stereo not given)	-	-	.	.	-	.
Cc1cc(Nc2ccc([N+](=O)[O-])cc2)c2ccccc2n1	-	-	2.6µM	-	-	-
COc1c(O[C@@H]2O[C@H](CO)[C@@H](O)[C@H](O)[C@H]2O)cc2c(c1OC)-c1ccc(SC)c(=O)cc1C(NC(C)=O)CC2 (stereo not given in full)	-	-	-	?	-	-
O=[N+]([O-])c1ccc(C=NNc2ccccc2)cc1	-	-	?	-	-	-
O=C(O)CCCC(=O)N1CCN(c2nc(-c3ccccc3)c3ccccc3n2)CC1	-	-	-	?	-	-

Assay outcomes as filed in PubChem BioAssay.
